# Screening data from PubChem BioAssay.
# Most compounds without a hit are left out; they make up all but 6.2% or so of the library.
# RORg inh: inhibitors of mouse ROR gamma transcriptional activity. Potency, µM (titrated, usually from 53.6 µM), actives largely listed as inhibitors. Drosophila S2 Gal4-RORgamma UAS-luciferase reporter, 20 h. actives 5.4% (n = 310,000); also: nearly all actives have a fitted effect of over 60% in size
# Target sequence (P51450 whole entry, looked up, the tested form may be a part): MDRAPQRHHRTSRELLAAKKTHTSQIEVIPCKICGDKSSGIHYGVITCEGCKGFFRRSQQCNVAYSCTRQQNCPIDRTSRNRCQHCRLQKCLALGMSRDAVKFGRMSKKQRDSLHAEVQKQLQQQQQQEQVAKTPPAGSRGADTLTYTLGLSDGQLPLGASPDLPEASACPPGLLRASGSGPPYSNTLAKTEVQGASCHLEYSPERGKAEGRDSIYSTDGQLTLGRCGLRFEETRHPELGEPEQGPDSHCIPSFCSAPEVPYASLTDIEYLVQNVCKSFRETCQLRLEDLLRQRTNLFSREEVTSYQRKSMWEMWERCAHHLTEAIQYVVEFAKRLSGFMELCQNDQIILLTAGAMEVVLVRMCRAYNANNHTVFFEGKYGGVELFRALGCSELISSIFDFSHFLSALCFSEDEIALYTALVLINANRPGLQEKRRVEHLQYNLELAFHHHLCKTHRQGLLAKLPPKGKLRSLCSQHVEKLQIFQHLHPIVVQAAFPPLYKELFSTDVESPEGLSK
#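 Compounds are pin-transferred onto Drosophila Schneider cells expressing a copper-inducible Gal4–ROR gamma transactivation domain fusion. After 1 hr, copper sulfate is added to 700 uM final; luciferase is read 20 hr later.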
# Luc counter: counter-screen: inhibitors of Kinase-Glo firefly luciferase. Kinase-Glo luciferase, ATP luminescence, 8 min. Potency, µM (highest dose often 38.3 µM), usual class: inhibitors. actives 0.28% (n = 200,000). AID 1379; also: nearly all actives have a fitted effect of over 60% in size
#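 Kinase-Glo luciferase light output from ATP and luciferin was measured with 10 uM ATP, within the enzyme's linear range. Buffer: 50 mM imidazole pH 7.2, 50 mM KCl, 7 mM MgCl2, 0.01% Tween 20, 0.05% BSA; luminescence read after 8 min at ambient temperature.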
# Gal4-VP16 FLuc: inhibits Gal4-VP16 luciferase reporter, ROR gamma counter-screen; Potency, µM (top dose mostly 53.6 µM), most hits filed as inhibitors; actives 3.5% (n = 310,000); Drosophila S2 Gal4-VP16 UAS-luciferase, luminescence, 20 h; AID 2546;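 also: Gal4-VP16 expression switched on by copper sulfate through the metallothionein promoter; nearly all actives have a fitted effect of over 50% in size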
# Numbers stand for hits; i = inactive; ? = inconclusive; nt = not tested or not shown; [ ] = another dose, or the depositor's remark. Calls follow the shape of the dose curve; as a rule, active = well fitted curve in the direction sought with a large enough effect; inconclusive = small, poorly fitted or top-dose-only effect, or another doubt; inactive = no such curve, though single readings can be large; an effect the other way counts as inactive or inconclusive.
SMILES,RORg inh,Luc counter,Gal4-VP16 FLuc
CCc1cccc(CC)c1NC(=O)COC(=O)CCc1cc(OC)c(OC)c(OC)c1,i,i,i
C(=N\Nc1nncc2ccccc12)/c1ccccn1,1.41µM,nt,3.55µM
O=C(Cn1nc(C(F)F)cc1C(F)F)NNC(=S)Nc1ccc([N+](=O)[O-])cc1,10µM,i,?
Cc1[nH]nc2c1C(c1cc(Br)cs1)C(C#N)=C(N)O2 (stereo unspecified),0.708µM,i,7.08µM
O=C1C(Cl)=C(NCCN2CCCCC2)C(=O)c2ccccc21,10µM,i,?
CSc1ccc(-c2nc(CN3CCCCC3c3cccnc3)c(C)o2)cc1 (stereo unspecified),?,i,i
CC(C)c1nnc(NC(=O)CSc2nnc(-c3ccco3)o2)s1,11.2µM,i,17.8µM
COC(=O)c1cccc(N(C(=O)c2cnccn2)C(C(=O)NCc2ccccc2)c2ccco2)c1 (stereo unspecified),i,i,i
COc1ccc(/C=C(\NC(=O)c2ccccc2)C(=O)N/N=C/c2cccnc2)cc1,?,nt,i
Nc1nc2ccccc2n1C(=O)c1cccs1,0.89µM,?,2.8µM
S=C1NC2(CCCC2)Nc2ccccc21,0.35µM,i,?
CSC(=NC#N)N1CCN(c2ccccc2)CC1,i,i,?
CC(=O)CC(=O)Nc1ccc(C(N)=O)cc1,11.2µM,i,i
CCCc1cc(COC)c(C#N)c(=O)[nH]1,nt,i[7.66 µM],nt
O=C(Nc1nnc(Cc2ccccc2)s1)c1ccco1,?,i,i
O=C(CNC(=O)c1ccccc1O)N/N=C/c1cc(Br)ccc1OC(=O)/C=C/c1ccco1,5.6µM,i,i
COCOc1ccc(OC)cc1C(=O)C1O[C@H]1c1ccc(OC)c(Br)c1 (stereo partly specified),i,i,i
COc1ccc(-c2nc3cnc(N4CCOCC4)nc3n(Cc3cccc(OC)c3)c2=O)cc1,i,nt,i
COc1cccc(NC(=O)CN(C)S(=O)(=O)c2ccc3c(c2)n(C)c(=O)c(=O)n3C)c1,i,nt,i
O=[N+]([O-])c1cccc(/C=N/Nc2ccccn2)c1,?,i,?
c1ccc(-c2noc(C3CCCCC3)n2)nc1,3.5µM,?,i
CCc1ccc(-n2cc(-c3ccc([N+](=O)[O-])cc3)[nH]c2=S)cc1,11.2µM,i,?
CC(C)(C)n1nnnc1C(c1cccnc1)N(Cc1ccccc1)Cc1ccco1 (stereo unspecified),i,i,i
Cc1coc(=N)n1CC(=O)c1ccc(Cl)cc1,i,nt,i
CNC(=O)/C=C/c1cc(C(=O)c2ccc(Cl)cc2Cl)cn1C,i,nt,i
SMILES,RORg inh,Luc counter,Gal4-VP16 FLuc
Cc1ccccc1Nc1nc2ccccc2n1C(C)C,10µM,i,i
COc1ccc(-n2nc3c(c2NC(=O)COc2cccc(OC)c2)CS(=O)(=O)C3)cc1,i,nt,i
CCCCC1=NN(C(=O)c2cccnc2)C(O)(C(F)(F)F)C1 (stereo unspecified),10µM,nt,?
O=C(NNC(=S)Nc1cccc(C(F)(F)F)c1)c1ccccc1Cl,12.6µM,i,10µM
CCCn1cc(S(=O)(=O)c2ccc(F)cc2)c(=O)c2cc(OCC)ccc21,i,nt,i
Cc1ccc(CNCc2cccnc2)s1,i,i,i
CCNc1ncc2nc(-c3cn(C)c4ccccc34)c(=O)n(CCC#N)c2n1,i,nt,i
CCOc1cc(NC(=O)c2ccccc2C)c(OCC)cc1NC(=O)C1=Cc2ccccc2OC1,i,i,i[0.365 µM]
COC(=O)c1ccc(/C=N/NC(=O)CC(=O)NCc2cccnc2)cc1,i,i,i
Cc1ccc(NC(=O)C2CCCN2C(=O)OCc2ccccc2)c(O)c1 (stereo unspecified),i,nt,i
CCn1c(SCC(=O)Nc2ccc(C(=O)OC)cc2)nc2cccnc21,i,i,i
CN(CCNC(=O)c1ccc(CS(=O)(=O)c2c(Cl)cccc2Cl)o1)CCc1ccccc1,i,nt,i
C/C(=N\NC1=NCCN1)c1ccccc1,i,nt,i
Cc1ccsc1/C=N/NC(=O)CSCc1ccc(Cl)cc1,11µM,i,10µM
C/C(Cn1nnc([N+](=O)[O-])n1)=N\NC(=O)c1cccc(Cl)c1,10µM,i,?
CCCCNC(=S)NC(=O)c1ccc(Cl)cc1Cl,16µM,i,?
COc1ccc(S(=O)(=O)c2c(O)c3ccc(C(=O)Nc4ccc(F)cc4)cc3[nH]c2=O)cc1,i,nt,i
O=C(CNC(=O)c1ccc(F)cc1)N/N=C/c1cc(Br)ccc1OCc1ccccc1,i,i,i
CC(C)C[C@H](NC(=O)OC(C)(C)C)c1nnc(SCc2ccccc2)o1,i,i,i
CCN(CC)C(=O)CSc1nc(OC)cc(=O)[nH]1,i,i,i
Cc1noc(C)c1NC(=O)N1CCN(Cc2ccccc2)CC1,i,nt,i
NC(N)=N/N=C/c1cccc([N+](=O)[O-])c1O,i,i,i
